Measured values: PubChem BioAssay
The source made the active and inactive calls. Unless noted, the rule behind the calls is not given here.

What was measured:
[1] = resazurin metabolic signal in HepG2 cells – cell-based, resazurin fluorescence, 24 h, PK04 Diversity Set, profiling panel (AID 1172); conditions: HepG2 viability, higher = more signal; note: test concentration not given here
[2] = budding yeast growth changes without added modifier – OD600, strain BY4716, 24 h, basal condition, primary screen (AID 1173); conditions: S. cerevisiae BY4716 growth, OD600, 24 h; higher = more signal, called active from +8 up or from −8 down
[3] = viability profiling in MM1S myeloma cells – cell-based, resazurin fluorescence, basal, 24 h, PK04 Diversity Set, profiling panel (AID 1174); conditions: higher = more signal, called active from +8 up or from −8 down;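 note: MM1S multiple myeloma cell line; test concentration not given here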
[4] = molecular target: Dihydroorotate dehydrogenase (quinone), mitochondrial (Plasmodium falciparum (isolate 3D7)) (UniProt Q08210); test: inhibition of P. falciparum DHODH – biochemical, C-terminal His tag, absorbance 600 nm, primary screen (AID 1175); conditions: PfDHODH enzyme, DCIP absorbance 600 nm; higher = more signal, called active from +8 up or from −8 down;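 note: recombinant parasite enzyme with a five histidine tag at its C terminus; test concentration not given here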
Chain of Dihydroorotate dehydrogenase (quinone), mitochondrial (Plasmodium falciparum (isolate 3D7)) (Q08210 whole entry, looked up): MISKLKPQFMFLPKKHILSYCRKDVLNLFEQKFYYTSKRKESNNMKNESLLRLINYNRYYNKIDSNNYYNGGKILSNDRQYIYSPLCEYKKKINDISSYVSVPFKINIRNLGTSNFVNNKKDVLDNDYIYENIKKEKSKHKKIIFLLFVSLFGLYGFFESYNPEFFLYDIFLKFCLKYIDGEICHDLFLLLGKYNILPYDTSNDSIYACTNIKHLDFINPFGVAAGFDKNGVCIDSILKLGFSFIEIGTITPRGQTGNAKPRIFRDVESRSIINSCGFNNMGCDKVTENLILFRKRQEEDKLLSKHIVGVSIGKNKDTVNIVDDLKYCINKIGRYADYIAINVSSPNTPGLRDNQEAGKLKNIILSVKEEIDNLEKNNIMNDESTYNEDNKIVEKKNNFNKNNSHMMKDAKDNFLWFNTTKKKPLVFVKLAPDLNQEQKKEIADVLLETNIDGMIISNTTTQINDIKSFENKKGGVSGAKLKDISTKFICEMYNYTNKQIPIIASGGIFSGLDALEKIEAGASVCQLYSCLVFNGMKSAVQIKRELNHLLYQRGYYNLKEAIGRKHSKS

[5] = inhibition of PAO1 biofilm formation – strain PAO1, LB-PBS medium, absorbance 600 nm, primary screen (AID 1176); note: test concentration not given here; conditions: P. aeruginosa PAO1 growth/biofilm, A600, 12 h; higher = more signal
[6] = growth modulation of vineyard yeast isolate – strain RM11-1a, OD600, basal, 24 h, primary screen (AID 1177);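 note: cultures grown under basal conditions with no added stressor; test concentration not given here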; conditions: S. cerevisiae RM11-1a growth, OD600, 24 h; higher = more signal, called active from +8 up or from −8 down
[7] = growth of efflux-deficient E. coli DRC39 – strain DRC39, OD650, 24 h, E. coli filamentation inducers, primary screen (AID 1178);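 note: growth measured as culture turbidity by optical density at 650 nm; test concentration not given here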; conditions: E. coli DRC39 acrAB, higher = more signal, called active from +8 up or from −8 down
[8] = growth of efflux-deficient E. coli DRC39 – strain DRC39, OD650, 48 h, E. coli filamentation inducers, primary screen (AID 1179);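 note: screen aims at cell division blockers that make cells filament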; conditions: E. coli DRC39 delta-acrAB growth, higher = more signal, called active from +8 up or from −8 down
[9] = viability profiling in RPMI8226 myeloma cells – cell-based, resazurin fluorescence, basal, 24 h, PK04 Diversity Set, profiling panel (AID 1180); conditions: higher = more signal;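 note: RPMI8826 multiple myeloma cell line at 5000 cells per well; test concentration not given here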
[10] = molecular target: E3 ubiquitin-protein ligase XIAP (Homo sapiens) (UniProt P98170); test: small molecules binding XIAP protein – biophysical, small-molecule microarray, fluorescence 635 nm, primary screen (AID 1181); conditions: higher = more signal;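 note: score merges 667 nm emission and signal to noise over triplicate slides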
Chain of E3 ubiquitin-protein ligase XIAP (Homo sapiens) (P98170 whole entry, looked up): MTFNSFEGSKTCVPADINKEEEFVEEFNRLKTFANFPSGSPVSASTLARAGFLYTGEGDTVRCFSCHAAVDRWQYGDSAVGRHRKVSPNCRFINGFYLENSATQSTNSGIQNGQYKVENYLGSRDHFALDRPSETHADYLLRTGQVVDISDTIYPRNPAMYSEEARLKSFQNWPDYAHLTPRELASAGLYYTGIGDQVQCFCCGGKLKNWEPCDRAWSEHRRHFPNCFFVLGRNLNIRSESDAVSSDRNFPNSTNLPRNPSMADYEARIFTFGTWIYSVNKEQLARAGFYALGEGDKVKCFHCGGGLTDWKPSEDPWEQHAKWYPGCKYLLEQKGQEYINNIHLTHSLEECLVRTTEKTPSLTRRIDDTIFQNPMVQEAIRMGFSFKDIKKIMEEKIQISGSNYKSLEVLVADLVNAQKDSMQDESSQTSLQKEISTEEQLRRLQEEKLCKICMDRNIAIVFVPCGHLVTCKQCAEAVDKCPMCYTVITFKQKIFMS

SMILES	z-score [1]	z-score [2]	z-score [3]	composite z-score [4]	z-score [5]	z-score [6]	z-score [7]	z-score [8]	z-score [9]	composite z-score [10]
CC(C)[C@H]1NC(=O)[C@@]23C(=O)N[C@@H](Cc4ccccc4)C2[C@H](C)[C@@]2(C)O[C@H]2C3/C=C/CCC/C=C/CNC(=O)[C@H](Cc2ccccc2)NC1=O (stereo not given in full)	-1.15	-1.76 (inactive)	-0.457 (inactive)	0.112 (inactive)	-0.471 (inactive)	-0.201 (inactive)	-0.297 (inactive)	-0.786 (inactive)	0.0125	-0.039
C=CCN1C(=O)[C@]2(O[C@H](CCO)[C@@H]([Si](C)(C)c3ccc(OC)cc3)[C@@H]2C)c2cc(NC(=O)c3ccc(OC)cc3)ccc21	-4.24	-1.07 (inactive)	-4.56 (inactive)	-0.224 (inactive)	1.98 (inactive)	2.23 (inactive)	0.626 (inactive)	-0.723 (inactive)	-6.22	0.401
CC(C)=CCCC(C)=CC(O)C1C=CC2C(=O)N(c3ccccc3)C(=O)C2N1Nc1ccccc1F (stereo not given)	0.856	-1.18 (inactive)	0.47 (inactive)	-0.323 (inactive)	0.505 (inactive)	-0.54 (inactive)	0.131 (inactive)	0.739 (inactive)	1.22	-0.21
[N-]=[N+]=NC[C@H](Cc1ccccc1)NC(=O)c1ccccc1	0.198	-3.7 (inactive)	1.46 (inactive)	-0.178 (inactive)	-0.382 (inactive)	-0.401 (inactive)	0.487 (inactive)	0.352 (inactive)	0.839	-0.394
COc1ccc(C(=O)Nc2cccc(CN3C(=O)[C@@]4(O[C@@H](CC(=O)N(CCO)Cc5ccccc5)[C@H]([Si](C)(C)c5ccc(OC)cc5)[C@H]4C)c4ccccc43)c2)cc1	-0.0246	0.062 (inactive)	-2.3 (inactive)	-2.25 (inactive)	0.711 (inactive)	0.621 (inactive)	0.289 (inactive)	0.45 (inactive)	-2.67	-0.0365
CO[C@H]1O[C@H](CO)[C@@H](OC(=O)Nc2cccc(F)c2)[C@H](OC(=O)Nc2ccccc2-c2ccccc2)[C@H]1OC(=O)Nc1ccccc1-c1ccccc1	-4.61	0.748 (inactive)	-5.86 (inactive)	0.791 (inactive)	1.16 (inactive)	1.03 (inactive)	-0.852 (inactive)	-0.516 (inactive)	-4.87	-0.0925
Cc1cccc([C@H]2C[C@H]3C(I)=C[C@@H]2C(=O)[C@]32CO2)c1	0.644	-10.5 (active)	-0.415 (inactive)	0.284 (inactive)	0.531 (inactive)	-0.639 (inactive)	-0.545 (inactive)	-1.15 (inactive)	0.305	0.49
C=C(COC)/C(=C/C[C@@H](OC(=O)c1ccncc1)c1ccccc1OCCO)c1cc(C(=O)OC)ccc1OC	0.106	-1.35 (inactive)	-1.03 (inactive)	-4 (inactive)	0.825 (inactive)	0.0248 (inactive)	0.404 (inactive)	0.32 (inactive)	-1.35	-0.211
C=C(COC)/C(=C/C[C@H](OC(C)=O)c1cccc(OCCO)c1)c1cnc2ccccc2c1	-0.0054	1.02 (inactive)	-0.496 (inactive)	-6.23 (inactive)	0.0721 (inactive)	1.56 (inactive)	-0.901 (inactive)	-0.856 (inactive)	-0.58	-0.0749
CC1CC/C=C\[C@H]2OC34C=CCN(CCN5CCOCC5)C(=O)[C@H]3N(C(C)CO)C(=O)[C@@H]4C2C(=O)O1 (stereo not given in full)	-0.0282	-0.348 (inactive)	-0.0757 (inactive)	-1.44 (inactive)	-0.0711 (inactive)	0.366 (inactive)	-0.0135 (inactive)	0.432 (inactive)	-0.574	-0.0807
COC(=O)C(CC#Cc1ccc2c(c1)[C@]1(C(=O)N2)[C@H](c2ccc(OCCO)cc2)N2[C@H](c3ccccc3)[C@H](c3ccccc3)OC(=O)[C@H]2[C@@H]1C(=O)N1CCN(c2ncccn2)CC1)C(=O)OC	-0.175	1.96 (inactive)	-0.382 (inactive)	-6.39 (inactive)	3.09 (inactive)	1.79 (inactive)	0.452 (inactive)	0.152 (inactive)	-2.63	0.0651
COCCOC(=O)N1C(=O)[C@@]2(c3cc(C#CC4(O)CCCCCC4)ccc31)[C@H](c1ccc(OCCO)cc1)N1[C@H](c3ccccc3)[C@H](c3ccccc3)OC(=O)[C@H]1[C@@H]2C(=O)Nc1nc2ccccc2s1	1.39	1.46 (inactive)	-0.773 (inactive)	-1.19 (inactive)	2.98 (inactive)	2.43 (inactive)	-0.0994 (inactive)	-0.347 (inactive)	-0.494	0.332
Cc1ccc(C(C)CC(O)C2C=CC3C(=O)N(c4ccccc4)C(=O)C3N2Nc2ccc(C#N)cc2)o1 (stereo not given)	-0.793	-17.1 (active)	-3.76 (inactive)	-1.79 (inactive)	0.0616 (inactive)	-20.8 (active)	0.431 (inactive)	1.14 (inactive)	-5.62	0.0204
COc1ccc([Si](C)(C)[C@H]2[C@H](CC(=O)N3CCC[C@H]3CO)O[C@@]3(C(=O)N(Cc4ccc(N5CCC5=O)cc4)c4ccccc43)[C@@H]2C)cc1	-1.39	-0.942 (inactive)	-1.7 (inactive)	-5.46 (inactive)	1 (inactive)	0.194 (inactive)	-1.17 (inactive)	-1.29 (inactive)	-0.944	-0.0339
COc1ccc([Si](C)(C)[C@@H]2[C@@H](CC(=O)N3Cc4ccccc4C[C@H]3CO)O[C@]3(C(=O)N(c4ccccc4)c4ccccc43)[C@H]2C)cc1	-1.05	0.318 (inactive)	-2.64 (inactive)	1.13 (inactive)	0.626 (inactive)	2.42 (inactive)	0.33 (inactive)	-0.165 (inactive)	-4.45	2.42
CCOC(=O)C1=CC[C@@H](c2ccccc2)N(S(=O)(=O)c2ccc(C)cc2)[C@H]1c1cccc(OC)c1	0.0088	2.25 (inactive)	-0.387 (inactive)	-0.777 (inactive)	0.325 (inactive)	1.21 (inactive)	-0.577 (inactive)	0.244 (inactive)	-1.22	-0.022
COCCOC(=O)N1C(=O)[C@@]2(c3cc(C#CC4(O)CCCCCC4)ccc31)[C@H](C(=O)N1CCN(c3ncccn3)CC1)[C@H]1C(=O)O[C@H](c3ccccc3)[C@H](c3ccccc3)N1[C@@H]2c1ccccc1OCCO	0.212	2.67 (inactive)	-0.194 (inactive)	0.97 (inactive)	2.12 (inactive)	3.05 (inactive)	-0.322 (inactive)	-0.473 (inactive)	0.177	-0.068
COCCOC(=O)N1C(=O)[C@@]2(c3cc(C#CCC(C(=O)OC)C(=O)OC)ccc31)[C@H](C(=O)NC[C@H](O)c1ccccc1)[C@H]1C(=O)O[C@H](c3ccccc3)[C@H](c3ccccc3)N1[C@@H]2c1ccc(O)cc1	0.442	1.14 (inactive)	0.73 (inactive)	-2.68 (inactive)	1.1 (inactive)	1.24 (inactive)	0.35 (inactive)	0.644 (inactive)	-1.4	-0.096
C=CCC(OC(C)=O)[C@@H]1[C@@H](N(Cc2cccc3ccccc23)C(=O)c2ccc(-c3ccccc3)cc2)c2cc(OCCCO)ccc2N1C(=O)c1ccc(-c2ccccc2)cc1 (stereo not given in full)	-0.132	-0.166 (inactive)	0.116 (inactive)	-0.948 (inactive)	0.055 (inactive)	-0.929 (inactive)	-0.277 (inactive)	-0.228 (inactive)	0.0263	-0.114
COc1cc(NN2C(C(O)c3ccc(I)cc3)C=CC3C(=O)N(c4ccccc4)C(=O)C32)cc(OC)c1OC (stereo not given)	-1.35	0.645 (inactive)	-0.694 (inactive)	-0.755 (inactive)	0.835 (inactive)	0.0247 (inactive)	0.456 (inactive)	0.176 (inactive)	-1.34	0.162
COCCOC(=O)N1C(=O)[C@@]2(c3cc(C#CCNC(N)=O)ccc31)[C@H](c1ccc(OCCO)cc1)N1[C@H](c3ccccc3)[C@H](c3ccccc3)OC(=O)[C@H]1[C@@H]2C(=O)NC[C@H](O)c1ccccc1	0.637	1.82 (inactive)	0.0592 (inactive)	-1.88 (inactive)	2.18 (inactive)	1.54 (inactive)	0.48 (inactive)	-0.532 (inactive)	-0.45	-0.153
C=CCN1C(=O)[C@]2(O[C@H](CCO)[C@@H]([Si](C)(C)c3ccc(OC)cc3)[C@@H]2C)c2cc(N3C(=O)COc4ccccc43)ccc21	-5.79	0.346 (inactive)	-8.88 (active)	0.828 (inactive)	-0.34 (inactive)	2.96 (inactive)	1.55 (inactive)	0.68 (inactive)	-6.28	0.0356
COCC(=C=CC[C@H](O)c1cccc(OCCO)c1)C[C@H](O)COCc1ccccc1	-0.136	-1.76 (inactive)	-0.0529 (inactive)	-1.65 (inactive)	0.838 (inactive)	-0.496 (inactive)	-0.0164 (inactive)	0.0211 (inactive)	0.0473	0.0736
